Assay results: PubChem BioAssay AID743293 (Broad Institute, 2014)
Measured potencies and affinities stand elsewhere. Calls of active or inactive are those of the source.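 The calls were made as follows: active = compounds lowering fluorescence with a fitted half-maximal concentration at or below a set limit tied to top dose; inconclusive = flat curve with 30 to 70% inhibition, or poor fit; inactive = the rest.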

Target: Caspase-9 (Homo sapiens) (UniProt P55211)
Assay: inhibitors of purified CASP9 protease – biochemical, fluorescence, plate reader, cherry-picked samples, selectivity assay for caspase-6 inhibitor project, dose response (AID 743293)
Details: purified caspase-9, Z-LEHD-R110 cleavage fluorescence; series mostly up to 35 µM; activity change, negative = inhibition: at the top concentration

Chain of Caspase-9 (Homo sapiens) (P55211 whole entry, looked up): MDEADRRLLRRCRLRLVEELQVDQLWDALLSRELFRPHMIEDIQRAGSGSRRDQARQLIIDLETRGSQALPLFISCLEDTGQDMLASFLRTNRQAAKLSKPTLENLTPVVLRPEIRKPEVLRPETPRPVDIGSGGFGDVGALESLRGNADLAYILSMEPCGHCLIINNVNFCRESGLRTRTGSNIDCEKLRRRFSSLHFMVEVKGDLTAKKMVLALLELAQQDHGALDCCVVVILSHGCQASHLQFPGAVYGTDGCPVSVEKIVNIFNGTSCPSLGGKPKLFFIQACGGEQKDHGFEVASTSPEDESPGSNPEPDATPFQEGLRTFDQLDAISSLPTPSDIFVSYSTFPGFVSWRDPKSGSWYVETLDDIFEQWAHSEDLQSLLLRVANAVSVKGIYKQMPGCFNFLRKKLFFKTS

Activity change, negative = inhibition, inactive:
CCN(CC)CCCC(C)n1c2nc(=O)[nH]c(=O)c-2nc2cc(Cl)ccc21 (stereo not given) 213% [at 11 µM]
COc1cc(-c2ccc(Nc3ccccc3C(=O)O)c(OC)c2)ccc1Nc1ccccc1C(=O)O 0.463%
O=C(O)C1CCCCC1C(=O)Nc1cccc(Br)c1 (stereo not given) 14%
O=C(Nc1ccc(S(=O)(=O)Nc2cnc3ccccc3n2)cc1)c1ccc(Cl)c([N+](=O)[O-])c1 2.21%
CC(CNc1ccccc1O)C(=O)O (stereo not given) -4.67%
O=c1oc(-c2ccccc2)nc2sc3c(c12)CCC3 -0.653%
Nc1ccc(Nc2ccccc2)c(S(=O)(=O)O)c1 -3.09%
CC(C)(C)c1ccc(NC(=O)COC(=O)c2ccc([N+](=O)[O-])s2)cc1 -5.62%
Cc1ccc(C)c(NC(=O)CN(C)C(=O)c2cccc(-n3cccc3)c2)c1 9.65%
CN(CC(=O)Nc1c(Cl)cccc1Cl)C(=O)c1cccc(-n2cccc2)c1 12.2%
Nc1cc2c(cc1Br)[nH]c(=O)c1ccccc12 -8.46%
Cc1cccc(NC(=O)CNC(=O)c2cccc(-n3cccc3)c2)c1C 4.32%
CCCCN(C(=O)c1cccc(-n2cccc2)c1)c1c(N)n(CCC)c(=O)[nH]c1=O 12.8%
O=C(O)/C(=C\c1ccc(Cl)c([N+](=O)[O-])c1)c1ccc(S(=O)(=O)N2CCCC2)s1 8.03%
COc1ccc([N+](=O)[O-])cc1NC(=O)CCS(=O)(=O)c1ccc(Br)cc1 11.5%
O=C(COC(=O)c1ccccc1)Nc1ncc([N+](=O)[O-])s1 -6.14%
O=C(O)CCc1ccc(-c2ccc(Br)cc2)n1CC(=O)O -0.071%
Cc1ccc(S(=O)(=O)Nc2csc(C)c2C(=O)O)cc1 2.43%
O=C(CCO)c1ccc(O)cc1 12.8%
Cc1[nH]nc(S(=O)CC(=O)O)c1[N+](=O)[O-] (stereo not given) 6.6%
COCCn1c2nc(=O)n(-c3ccccc3)c(=O)c-2nc2ccccc21 189%
O=P(c1ccccc1)(c1ccccc1)c1cc(S(=O)(=O)O)ccc1O -5.38%
O=c1oc2ccccc2c2oc3cc(O)c(O)cc3c12 13.4%
Cn1cnnc1SCC(=O)Nc1ncc([N+](=O)[O-])s1 3.93%
O=C(O)CC(CCc1ccccc1)OC1OC(CO)C(O)C(O)C1O (stereo not given) 6%
CNS(=O)(=O)c1cccc(C(=O)OCC(=O)N2c3ccccc3NC(=O)C2(C)C)c1 10.5%
O=c1cc2c(=O)oc3cc(O)c(O)oc3c2c(O)c1O -13.2%
O=C(Nc1ccc2nc3n(c(=O)c2c1)CCCCC3)c1c(F)ccc([N+](=O)[O-])c1F 10.9%
CCCSC1=N/C(=C\c2ccc([N+](=O)[O-])o2)C(=O)S1 1.27%
O=c1c(CO)cc(CO)cc(CO)c1O -3.26%
